VACV Venus inh – inhibitors of vaccinia virus (Venus reporter); Vaccinia virus Venus reporter expression, fluorescence; Potency, µM (titrated, usually from 36.5 µM), for the others: at the top dose activity change, negative = inhibition, most hits filed as inhibitors; 330,000 tested, 0.46% active; AID 720580; calls by dose curve; tested in A549 cells; note: potency is the fitted concentration of half-maximal effect; nearly all actives have a fitted effect of over 30% in size
FMDV inh – foot and mouth disease virus antiviral activity | FMDV antiviral cell-based qHTS | Potency, µM (doses to about 57.9 µM), for inactives: at the top dose activity change, negative = inhibition, most hits filed as inhibitors | 410,000 tested, 1.2% active | AID 1159524; calls by dose curve; tested in HEK293T cells; note: read-out not given here; potency is the fitted concentration of half-maximal effect; nearly all actives have a fitted effect of over 45% in size
MARV entry inh – blocks Marburg virus binding to or entry into cells; Marburg virus pseudotyped entry inhibition, cell reporter; Potency, µM (doses to about 37.8 µM), inactives show at the top dose activity change, negative = inhibition, actives largely listed as inhibitors; 300,000 tested, 1.8% active; AID 540276; calls by dose curve; tested in HEK293 cells; note: potency is the fitted concentration of half-maximal effect
HCMV antiviral – inhibitors of human cytomegalovirus | HFF cells, HCMV-luciferase reporter, 72 h; active compounds read low | activity change, negative = inhibition, % at 57.5 µM | 410,000 tested, 4.5% active | AID 1259415; in the data active = activity change below about -60%; inconclusive = no clear call, values can overlap the other calls; inactive = above about -39%
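After 16 h attachment at 37C, HFF cells received test compound and HCMV-luciferase (1 PFU/cell); reporter luminescence read 72 h later, data normalized against buffer-only and known inhibitor Salinomycin.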
Vaccinia mCherry – vaccinia inhibition (mCherry reporter); Vaccinia virus mCherry reporter infection, fluorescence; Potency, µM (series often up to 36.5 µM), inactives show at the top dose activity change, negative = inhibition, usual class: inhibitors; 310,000 tested, 0.63% active; calls by dose curve; tested in A549 cells; note: potency is the fitted concentration of half-maximal effect; nearly all actives have a fitted effect of over 35% in size
LASV entry inh – blocks Lassa virus binding to or entry into cells. 300,000 tested, 1.2% active. Potency, µM (doses to about 37.9 µM), inactives show at the top dose activity change, negative = inhibition, most hits filed as inhibitors. Lassa virus pseudotype entry inhibition, cell reporter; calls by dose curve; tested in HEK293 cells; note: potency is the fitted concentration of half-maximal effect; nearly all actives have a fitted effect of over 50% in size
An asterisk follows results filed as active; i = inactive; ? = inconclusive; nt = no result given; + = active, no number; [ ] = another dose, or the depositor's remark. An excerpt weighted towards active compounds, which were near 6.5% of everything screened. % is set by controls: 0 for no effect and ±100 for the full control effect.

SMILES	VACV Venus inh	FMDV inh	MARV entry inh	HCMV antiviral	Vaccinia mCherry	LASV entry inh
COCc1c(C(=O)N2CCC(N3CCCCC3)CC2)cnn1-c1ncc(C)c(-c2cccs2)n1	1%	-14%	nt	nt	-11%	nt
O=[N+]([O-])c1cc2cccnc2c2ncccc12	nt	-20%	nt	-97*	nt	nt
CCCCCCCCCCCCCCCC(=O)N[C@H](CN1CCOCC1)[C@H](O)c1ccccc1	-7%[3.33 µM]	-20%[6.7 µM]	nt	nt	i[3.33 µM]	nt
Cc1ccccc1-c1nc(CS(=O)(=O)CC(=O)Nc2c(C)cccc2C)c(C)o1	-20%	-30%	-3%[46.1 µM]	-78*	-21%	-14%[46.1 µM]
O=C(CCCCC(=O)NN=Cc1ccccc1O)NN=Cc1ccccc1O	-13%	5%	?	12	3.2µM*	?
O=C(CC(=O)c1cc(Cl)ccc1O)c1ccccc1	?	nt	?	-10	?	13µM*
Cc1ccccc1OCC(=O)NCC(=O)OC(c1ccccc1)c1ccccc1	-15%	nt	nt	nt	i	nt
Cc1c(Cl)cccc1NC(=S)NCc1cccs1	nt	18%	-9%	-80*	nt	-18%
O=C(Nc1ccc(NC(=S)NC(=O)c2ccco2)cc1)c1ccc(Br)cc1	-10%	-22%	nt	-78*	i	nt
O=S(=O)(c1ccc(-c2csc(-c3cccnc3)n2)cc1)N1CCCCC1	nt	?	?	-62*	nt	-3%
COCCCNC(=O)c1ccc2c(c1)N=C(C)c1c(C)ccc(C)c1S2	-29%	-25%	?	nt	-30%	?
CCOc1ccc(-c2cc(NC(=O)Nc3ccccc3Cl)c(C(=O)OC)s2)cc1	-15%	19%	?	26	-11%	?
O=C(NCC(c1ccccc1)c1ccccc1)c1nn(-c2ccccc2F)nc1CO	-21%	10µM*	-9%[46.1 µM]	-35	-22%	?
COc1cccc2c1C(=O)c1c(O)c3c(c(O)c1C2=O)C[C@@](O)(C(C)=O)C[C@@H]3O[C@H]1C[C@H](N)[C@H](O)[C@H](C)O1	i	-15%	0.23µM*	-100*	228%	?
O=C1CCC[C@H]2[C@@H](Cc3ccccc3)[C@@H](NS(=O)(=O)c3ccccc3)CC[C@]23CCCN13	nt	nt	nt	-21	nt	nt
O=[N+]([O-])c1cc(CN2CCN(c3cccc(C(F)(F)F)c3)CC2)c2cccnc2c1O	-23%	-15%	?	-76*	-20%	?
COc1ccc(CC2SC(=Nc3ccc(F)cc3)NC2=O)cc1 (configuration not stated)	-1%	12%	-13%[46.1 µM]	-38	i	4.5µM*
O=C(Oc1c(Cl)cc(Cl)c2cccnc12)c1ccco1	?	?	?	-102*	13µM*	?
Cc1ccc2nc(SC(C)C(=O)NC3CCCC3)[nH]c2c1 (configuration not stated)	3%	-13%	?	-34	-12%	0%[46.1 µM]
Cc1cc(-c2ccc(C(C)C)c(S(=O)(=O)N3CCOc4ccccc43)c2)on1	-4%	?	3.2µM*	-64*	-15%	?
Cc1cc(C)c2sc(N(CCCN(C)C)C(=O)c3ccc(S(=O)(=O)N4CCCc5ccccc54)cc3)nc2c1	nt	?	nt	-61*	nt	nt
CSc1ccc(-c2cc(=O)c3ccccc3o2)cc1	-19%	21%	?	-72*	-11%	26%
Cc1ccc(NC(=O)c2cc(S(=O)(=O)NCCC3=CCCCC3)ccc2F)cc1F	?	?	?	-71*	?	?
COc1ccccc1NC(=O)c1c(C)cc(C)nc1SCC(=O)Nc1ccc(C)cc1	-18%	-19%	?	-25	-13%	-28%[46.1 µM]
CCc1ccccc1NC(=O)CN(C)C(=O)Cn1ncc(Cl)c(Cl)c1=O	?	35µM*	?	-99*	?	?
SMILES	VACV Venus inh	FMDV inh	MARV entry inh	HCMV antiviral	Vaccinia mCherry	LASV entry inh
O=C(NCCCSc1ccccc1)c1cc(Br)ccc1O	nt	-19%	nt	-79*	nt	nt
CCc1nc(-c2cc3ccc(C)cc3[nH]c2=O)no1	nt	60%	8%	-71*	nt	?
COc1cc2c(cc1OC)C(c1c(O)n(CCc3ccccc3)c(=S)[nH]c1=O)NCC2 (configuration not stated)	-9%	5%	8%[46.1 µM]	-64*	-14%	11%[46.1 µM]
COc1cccc(N(C(=O)c2snc(C(N)=O)c2N)C(C(=O)NCC2CCCO2)c2cccs2)c1 (configuration not stated)	-4%	9%	?	?	?	3%[46.1 µM]
CCN1CCCC1CNC(=O)c1cnn(-c2nccc(-c3cc4ccccc4o3)n2)c1C (configuration not stated)	-10%	4%	nt	nt	-6%	nt
COc1ccc(Nc2nccc3[nH]c(-c4cccc(OC(F)(F)F)c4)nc23)cc1OC	nt	nt	nt	-9	nt	nt
O=C1c2ccccc2C(=O)c2c(NCCc3ccc(O)cc3)ccc(NCCc3ccc(O)cc3)c21	nt	nt	21µM*	nt	nt	5.2µM*
Cc1ccc(-n2nnnc2-c2cnc(-c3cccnc3)nc2C(F)(F)F)cc1	nt	22µM*	-37%	?	nt	?
C(=N\Nc1nc(-c2ccccc2)cs1)/c1ccco1	-11%	-20%	?	119	-25%	?
CCN(CC)c1nc(NC2CCN(C)CC2)c2cc(OC)c(OC)cc2n1	?	nt	nt	nt	-36%	nt
Fc1cccc(Cl)c1Cn1c(-c2cccs2)nc2ccccc21	-6%[7.34 µM]	0%	-25%[46.1 µM]	-63*	-7%[7.34 µM]	13%[46.1 µM]
CN(CCC#N)C(=O)COC(=O)c1ccccc1C(=O)c1ccc(Cl)c([N+](=O)[O-])c1	-19%	?	?	-97*	-24%	?
O=C(Cn1c(=O)n(-c2ccccc2)c(=O)c2c3c(sc21)CCCC3)Nc1ccc(F)cc1F	7%	-5%	?	-35	1%	-5%[46.1 µM]
N=c1ccn2c(n1)OCC1C2O[C@@H](O)[C@H]1O (some centres not stated)	nt	-10%	nt	nt	nt	nt
COc1ccc(OC)c([C@@H]2C(C#N)=C(N)Oc3cc(C)[nH]c(=O)c32)c1	nt	nt	8%	nt	nt	nt
O=C(CN(CC(=O)Nc1ccc(F)cc1)CC(=O)Nc1ccc(F)cc1)Nc1ccc(F)cc1	nt	nt	nt	52	nt	nt
COc1ccc(C2=CC(=O)N(Nc3ccccc3)C2=O)cc1	-9%	?	?	-9	-9%	-6%
COc1cc2nc(N(C)C)c(CNC3CCOC(C)(C)C3)cc2c(OC)c1OC (configuration not stated)	13%	-12%	nt	nt	-4%	nt
Cc1ccccc1NC(=O)c1ccc(F)c(S(=O)(=O)N2CCc3ccccc3C2)c1	-15%	-25%	nt	10	-12%	?
COCc1c(C(=O)N2CCCCCC2)cnn1-c1nccc(-c2cccs2)n1	-10%	31%	nt	nt	-11%	nt

Source: PubChem BioAssay
